Laboratory results published in PubChem BioAssay (NCI).
This is part of a sample that, as a whole, favours compounds with a hit. Of some 83,000 tested, about 20% had one in any assay.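 48-hour exposure, single concentration, 96-well plates; percent growth endpoint where 0 means no net growth. Active: below 10.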 Calls of active or inactive are those of the source.

Assays:
Assay in all cases: NCI-60 one-dose screen, 48 h (100 = growth as untreated, 0 = no growth, -100 = all killed)
Conditions in all cases: 10 µM
SK-MEL-2 melanoma = tested on: SK-MEL-2 melanoma
SN12C renal = tested on: SN12C renal
TK-10 renal = tested on: TK-10 renal
ACHN renal = tested on: ACHN renal
CAKI-1 renal = tested on: CAKI-1 renal
A498 renal = tested on: A498 renal
CCRF-CEM leukemia = tested on: CCRF-CEM leukemia
MOLT-4 leukemia = tested on: MOLT-4 leukemia
EKVX NSCLC = tested on: EKVX NSCLC
UO-31 renal = tested on: UO-31 renal

Measured: growth

O=C1C=C(Nc2cccc(Br)c2)c2ccccc2C1=O
inactive: SN12C renal 53.6% | TK-10 renal 89.8% | ACHN renal 50.8% | CAKI-1 renal 78.3% | A498 renal 88.6% | CCRF-CEM leukemia 81.4% | MOLT-4 leukemia 81%
active: SK-MEL-2 melanoma 7.56%

COc1ccc2nc3cc(Cl)ccc3c(Nc3cc(CN4CCCC4)c(O)c(CN4CCCC4)c3)c2n1
active: EKVX NSCLC 8.66% | CAKI-1 renal -4.38% | A498 renal -17.4% | CCRF-CEM leukemia 2.85% | MOLT-4 leukemia -25.2%
inactive: SN12C renal 10.7% | UO-31 renal 18.9% | TK-10 renal 21.4% | ACHN renal 22.9%

COC(=O)c1c[nH]c2cc(OC(C)C)c(OC(C)C)cc2c1=O
inactive: EKVX NSCLC 98.8% | SN12C renal 108% | UO-31 renal 84% | TK-10 renal 113% | ACHN renal 100% | CAKI-1 renal 97.2% | A498 renal 103% | CCRF-CEM leukemia 80.9% | MOLT-4 leukemia 109%

c1ccc(CSc2ncccc2-c2nnc(SCCN3CCOCC3)o2)cc1
inactive: EKVX NSCLC 108% | SN12C renal 114% | UO-31 renal 89.4% | TK-10 renal 118% | ACHN renal 124% | CAKI-1 renal 100% | A498 renal 107% | CCRF-CEM leukemia 103% | MOLT-4 leukemia 103%

CN1C(C(=O)Nc2ccccn2)=C(O)c2sc(Cl)cc2S1(=O)=O
inactive: EKVX NSCLC 102% | SN12C renal 103% | UO-31 renal 78.8% | TK-10 renal 104% | ACHN renal 100% | CAKI-1 renal 92.4% | A498 renal 90.1% | CCRF-CEM leukemia 87.4% | MOLT-4 leukemia 110%

Cc1nn(-c2ccccc2)c2nc(Cl)c(C=O)c(-c3ccccc3)c12
inactive: SK-MEL-2 melanoma 114% | SN12C renal 98.2% | UO-31 renal 48.1% | TK-10 renal 113% | ACHN renal 114% | A498 renal 78.6% | CCRF-CEM leukemia 36.3%

CC(C)(C)c1nn(-c2ccccc2)c2c1CC1(CN2Cc2ccc(Cl)cc2)C(=O)c2ccccc2C1=O
inactive: SK-MEL-2 melanoma 92.4% | SN12C renal 86.1% | UO-31 renal 99.6% | TK-10 renal 99.3% | ACHN renal 98.9% | A498 renal 76.5% | CCRF-CEM leukemia 66.2%

C[C@]12CCC3c4ccc(O)cc4C[C@@H](CCCCCCCCCS(=O)CCCC(F)(F)C(F)(F)F)C3C1CC[C@@H]2O (some centres not stated)
inactive: EKVX NSCLC 64.8% | SN12C renal 93.7% | UO-31 renal 62.7% | TK-10 renal 93% | ACHN renal 74.3% | CAKI-1 renal 59.2% | A498 renal 84.6% | CCRF-CEM leukemia 73.6% | MOLT-4 leukemia 39.6%

CC(=O)/C(=C/c1ccc(Br)cc1)C(=O)c1ccccc1
active: CCRF-CEM leukemia -7.34% | MOLT-4 leukemia -5.12%
inactive: SK-MEL-2 melanoma 107% | SN12C renal 69.1% | UO-31 renal 57.4% | ACHN renal 56.1% | CAKI-1 renal 80.2% | A498 renal 91.6%

Nc1cc(-c2ccncc2)c[nH]c1=O
inactive: EKVX NSCLC 84.1% | SN12C renal 104% | UO-31 renal 82.5% | TK-10 renal 99.9% | ACHN renal 102% | CAKI-1 renal 99.5% | A498 renal 73.3% | CCRF-CEM leukemia 113% | MOLT-4 leukemia 77.4%

O=C1Cc2cc(CCN3CCN(c4nsc5ccccc45)CC3)c(Cl)cc2N1
active: CCRF-CEM leukemia 9.84%
inactive: EKVX NSCLC 88.1% | SN12C renal 91% | UO-31 renal 58.8% | TK-10 renal 104% | ACHN renal 95.6% | CAKI-1 renal 86.6% | A498 renal 64.1% | MOLT-4 leukemia 81.8%

CCCCc1oc2ccccc2c1C(=O)c1cc(I)c(OCCN(CC)CC)c(I)c1
inactive: ACHN renal 20%
active: EKVX NSCLC 3.63% | SN12C renal 5.13% | UO-31 renal -37% | TK-10 renal -40.5% | CAKI-1 renal -21% | A498 renal -47.3% | CCRF-CEM leukemia -32.2% | MOLT-4 leukemia -54.3%

COc1ccc(-c2nn(-c3cccc(Cl)c3)cc2-c2c(C#N)c(N)n(N)c(=O)c2C#N)cc1
inactive: SK-MEL-2 melanoma 77.4% | SN12C renal 68.9% | TK-10 renal 59.8% | ACHN renal 87.2% | CCRF-CEM leukemia 56.8%

COc1ccc(-c2nc(-c3nc4ccc(C)cc4[nH]3)cc3c2[nH]c2ccccc23)cc1
active: SK-MEL-2 melanoma 9.81%
inactive: SN12C renal 28.5% | TK-10 renal 45% | ACHN renal 26.8% | CAKI-1 renal 44.4% | A498 renal 68% | CCRF-CEM leukemia 29.4% | MOLT-4 leukemia 21.9%

COc1ccccc1-n1c(-c2csc(NC(C)=O)n2)n[nH]c1=S
inactive: SK-MEL-2 melanoma 100% | SN12C renal 114% | UO-31 renal 79.6% | TK-10 renal 89.1% | ACHN renal 114% | CCRF-CEM leukemia 93.8% | MOLT-4 leukemia 92.3%

COc1cc(-c2ccc(N=Nc3ccc4c(S(=O)(=O)O)ccc(N)c4c3O)c(OC)c2)ccc1N=Nc1ccc2c(S(=O)(=O)O)ccc(N)c2c1O
inactive: SK-MEL-2 melanoma 102% | SN12C renal 123% | TK-10 renal 121% | ACHN renal 103% | A498 renal 124% | CCRF-CEM leukemia 105% | MOLT-4 leukemia 122%

Cc1cn(-c2cc(F)cc(NC(=O)c3ccc(C)c(Nc4nccc(-c5cccnc5)n4)c3)c2)cn1
inactive: SK-MEL-2 melanoma 64.4% | SN12C renal 20.9% | CCRF-CEM leukemia 45.6%
active: TK-10 renal -36.3% | ACHN renal -22.3%

CN1CCN(C2=Nc3ccccc3Oc3ccc(Cl)cc32)CC1
inactive: EKVX NSCLC 107% | SN12C renal 100% | UO-31 renal 77.1% | TK-10 renal 89.7% | ACHN renal 93.6% | CAKI-1 renal 81.5% | A498 renal 81.3% | CCRF-CEM leukemia 99.6% | MOLT-4 leukemia 80.3%

Cc1nc2n(c(=O)c1CCN1CCC(c3noc4cc(F)ccc34)CC1)CCC[C@@H]2O
inactive: EKVX NSCLC 92.8% | SN12C renal 101% | UO-31 renal 80% | TK-10 renal 109% | ACHN renal 95.9% | CAKI-1 renal 102% | A498 renal 80.5% | MOLT-4 leukemia 96.9%
active: CCRF-CEM leukemia -3.98%

CCN1CC(CCN2CCOCC2)C(C(c2ccccc2)c2ccccc2)C1=O (configuration not stated)
inactive: EKVX NSCLC 97.8% | SN12C renal 98.4% | UO-31 renal 85.5% | TK-10 renal 114% | ACHN renal 107% | CAKI-1 renal 91.5% | A498 renal 79.5% | CCRF-CEM leukemia 96.4% | MOLT-4 leukemia 100%

CCn1c(CSc2nc3ccccc3c(=O)n2CCc2ccccc2)n[nH]c1=S
inactive: SK-MEL-2 melanoma 103% | SN12C renal 104% | UO-31 renal 76.5% | TK-10 renal 98% | ACHN renal 96.8% | CCRF-CEM leukemia 83.9% | MOLT-4 leukemia 71%

CC(=O)O[C@@]12CO[C@@H]1C[C@H](O)[C@@]1(C)C(=O)[C@H](O)C3=C(C)[C@@H](OC(=O)[C@H](O)[C@@H](NC(=O)OC(C)(C)C)c4ccccc4)C[C@@](O)([C@@H](OC(=O)c4ccccc4)C12)C3(C)C (some centres not stated)
active: CAKI-1 renal 4.8%
inactive: EKVX NSCLC 59% | SN12C renal 56.3% | UO-31 renal 33.5% | TK-10 renal 42.1% | ACHN renal 56.9% | A498 renal 22.6% | CCRF-CEM leukemia 29.9% | MOLT-4 leukemia 25.4%

COc1ccc(-c2nn(-c3cccc(Cl)c3)cc2/C=C2\NC(=S)N(c3ccc(Cl)cc3)C2=O)cc1
active: SK-MEL-2 melanoma -26.3% | MOLT-4 leukemia -22.9%
inactive: SN12C renal 20.4% | UO-31 renal 53.6% | TK-10 renal 27.7% | ACHN renal 51.1% | CCRF-CEM leukemia 21.9%

Cc1ccc(NC(=O)N2CCCCC2)cc1[N+](=O)[O-]
active: CCRF-CEM leukemia 7.44%
inactive: SK-MEL-2 melanoma 119% | SN12C renal 106% | UO-31 renal 77.6% | ACHN renal 95% | A498 renal 107% | MOLT-4 leukemia 137%

Cc1cn(-c2cccc(NC(=O)c3ccc(C)c(Nc4nccc(-c5cccnc5)n4)c3)c2)cn1
active: SN12C renal -4.51% | UO-31 renal -22.6% | TK-10 renal -46.3% | ACHN renal -31.9% | MOLT-4 leukemia 5.78%
inactive: SK-MEL-2 melanoma 75.8% | CCRF-CEM leukemia 25%

S=C1N(c2ccccc2)CN(C2CCCCC2)CN1c1ccccc1
inactive: SK-MEL-2 melanoma 106% | SN12C renal 103% | UO-31 renal 92.3% | ACHN renal 97.6% | A498 renal 103% | CCRF-CEM leukemia 80.6% | MOLT-4 leukemia 125%

CSc1nc(S(C)(=O)=O)nc2[nH]c(=O)[nH]c12
inactive: SK-MEL-2 melanoma 106% | SN12C renal 95.9% | TK-10 renal 119% | ACHN renal 97.7% | A498 renal 118% | CCRF-CEM leukemia 117% | MOLT-4 leukemia 116%

CNC(=O)c1c(I)c(NC(C)=O)c(I)c(C(=O)O)c1I
inactive: EKVX NSCLC 126% | SN12C renal 95.6% | UO-31 renal 88.6% | TK-10 renal 114% | ACHN renal 102% | CAKI-1 renal 115% | A498 renal 99.3% | CCRF-CEM leukemia 104% | MOLT-4 leukemia 110%

CC(=O)Nc1ccc(S(=O)(=O)N/N=C(\C)c2ccc(C)cc2C)cc1
inactive: SK-MEL-2 melanoma 93.1% | SN12C renal 110% | TK-10 renal 108% | ACHN renal 95.3% | A498 renal 112% | CCRF-CEM leukemia 103% | MOLT-4 leukemia 97.7%

OC[C@H]1OC([S-])[C@H](O)[C@@H](O)[C@@H]1O.[Au+] (some centres not stated)
inactive: EKVX NSCLC 106% | SN12C renal 98.5% | UO-31 renal 99.4% | TK-10 renal 124% | ACHN renal 105% | CAKI-1 renal 108% | A498 renal 174% | CCRF-CEM leukemia 61.5% | MOLT-4 leukemia 75.9%
